BRCA1 expr act: activators of BRCA1 expression. 380,000 compounds, 1.1% hits. MCF7-BRCA1-FFLuc reporter, luminescence, 48 h; response scale: scaled: vehicle 0%, 10 µM genistein 100%. AID 624202. Potency, µM (highest dose often 46.1 µM), inactives show at the top dose activation, usual class: activators; note: nearly all actives have a fitted effect of over 80% in size
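MCF7-BRCA1-FFLuc cells, 2000/well in phenol-red-free MEM, attached 2 h then treated 48 h at 37 C. Luciferase luminescence read 15 min after reagent; normalized to genistein maximum activation (10microM) and DMSO, concentration-response fitted.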
a7 integrin act: activates integrin-mediated alleviation for muscular dystrophy | Potency, µM (doses to about 38.3 µM), without a hit: at the highest dose activation, most hits filed as activators | 350,000 compounds, 0.064% hits | alpha7betagal myoblasts, beta-gal FDG fluorescence, 48 h | AID 624291;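 note: 100% = response of the positive control SU9516; nearly all actives have a fitted effect of over 60% in size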
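Alpha7betagal+/- myoblasts (passage 13) were plated 16-24 hr, then exposed to compounds (1:260 dilution of DMSO stock) for 48 hours at 37C. After MPER lysis, β-galactosidase reporter activity was read as FDG fluorescence (ex 480/em 540) after 30 minutes.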
GLP1R cytotox: cytotoxic in the GLP-1 receptor inverse agonist counter-screen. AID 624418. HEK293 cAMP-luciferase reporter cells, luminescence, 24 h. Potency, µM (series often up to 38.3 µM), without a hit: top-dose activity change, negative = inhibition, hits mostly inhibitors. 410,000 compounds, 0.13% hits;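 note: loss of luciferase light is scored as toxicity; % is set by controls: 0 for no effect and ±100 for the full control effect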
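To flag toxic compounds, the library was rerun on cells for 24 hr at 37 deg C and 5% CO2. Viability-linked luminescence was captured 12 min after adding luciferase detection reagent.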
GLP1R ag: GLP-1 receptor (human) agonism. P43220. HEK293 GLP-1R CRE-luciferase, luminescence, 4-6 h; cells express a hypersensitive GLP-1R form. Potency, µM (series often up to 45.6 µM), without a hit: at the highest dose activation, most hits filed as activators. 380,000 compounds, 0.007% hits. AID 624172; note: % of control where 0% means no effect
Target sequence (P43220 whole entry, looked up): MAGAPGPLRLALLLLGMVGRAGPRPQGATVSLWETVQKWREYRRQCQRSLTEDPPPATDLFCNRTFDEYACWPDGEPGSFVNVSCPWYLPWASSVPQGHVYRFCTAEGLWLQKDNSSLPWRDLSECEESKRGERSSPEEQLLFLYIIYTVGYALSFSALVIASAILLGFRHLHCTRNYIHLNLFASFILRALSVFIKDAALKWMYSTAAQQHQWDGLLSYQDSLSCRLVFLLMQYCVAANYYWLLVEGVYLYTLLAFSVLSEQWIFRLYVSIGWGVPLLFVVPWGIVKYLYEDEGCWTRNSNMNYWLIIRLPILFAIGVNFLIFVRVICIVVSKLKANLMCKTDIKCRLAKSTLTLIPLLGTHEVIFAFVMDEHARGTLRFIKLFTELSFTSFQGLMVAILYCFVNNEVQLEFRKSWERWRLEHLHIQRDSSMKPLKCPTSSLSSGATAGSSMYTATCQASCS
GLP-1R inv ag: inverse agonists of human GLP-1 receptor; P43220; HEK293 GLP-1R CRE-luciferase, luminescence, 24 h; GLP-1R form is constitutively active; Potency, µM (doses to about 38.3 µM), without a hit: at the top dose activity change, negative = inhibition, hits mostly inhibitors; 410,000 compounds, 1.6% hits; AID 624417; note: % is set by controls: 0 for no effect and ±100 for the full control effect; nearly all actives have a fitted effect of over 55% in size
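Stable HEK293 clone (constitutively active GLP-1R + cAMP-response luciferase); 200 cells/uL plated, 12 h pre-culture, compound 24 hr, 37 deg C/5% CO2; detection reagent 12 min RT; luminescence.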
* marks the source's active call; other numbers are inactive results; ? = inconclusive; · = not tested or not shown; [ ] = remark or other dose. Shown are actives, neighbours in structure and some others; about 2.7% of the full set was active somewhere. Calls come from the whole dose curve; as a rule, active = well fitted curve in the direction sought with a large enough effect; inconclusive = small, poorly fitted or top-dose-only effect, or another doubt; inactive = no such curve, though single readings can be large; an effect the other way counts as inactive or inconclusive. Potency is the fitted concentration of half-maximal effect.

SMILES	BRCA1 expr act	a7 integrin act	GLP1R cytotox	GLP1R ag	GLP-1R inv ag
Cc1ccn2c(Nc3ccccc3C)c(-c3ccc(N4CCOCC4)cc3)nc2c1	·	·	-10%	·	13µM*
CNc1ccc(/C=C2\C=Cc3ccccc32)cc1Cl	21%	·	·	·	·
COc1ccccc1/C=N/Nc1nncc2ccccc12	10µM*	20%	-18%	16%	25%
CO[C@@]1(NC(=O)CSC(F)F)C(=O)N2C(C(=O)O)=C(CSc3nnnn3CCO)CO[C@@H]21	·	·	·	6%	·
Cc1cccc(NC(=O)c2cnc3sc(N4CCCC4)nn3c2=O)c1C	·	·	-2%	·	10%
COc1cc(/C=C(/C#N)C(=O)Nc2ccccc2)ccc1OCc1ccc(C(=O)O)cc1	81%	-4%	6%	1%	17%
Cc1cc(OCC(=O)Nc2ccccc2N2CCCCC2)ccc1C(C)C	-53%	-16%	11%	-4%	-27%
Cc1ccc2c(n1)Oc1ccc(C(C)C(=O)OCC(=O)N(C)C)cc1C2 (stereo not given)	·	·	·	21%	·
Cc1cc(C)c(NC(=O)CN2C(=O)CCn3nc(-c4cccn4C)cc32)c(C)c1	·	·	-5%	·	13%
COc1ccc(NC(=O)CN2C(=O)CCc3cc(S(=O)(=O)N4CCOCC4)ccc32)c(OC)c1	15%	·	1%	·	4%
Cc1ccc(-c2noc(-c3nnn(CC(=O)Nc4ccc(C)c(Cl)c4)c3N)n2)cc1	·	·	-3%	·	8%
CC(C)(C)c1ccc(C(=O)NCCOc2ccccc2)cc1	-31%	3%	-4%	-2%	?
Cc1cccc(-c2nc(CSCC(=O)N3CCN(c4ccccc4)CC3)c(C)o2)c1	·	·	8%	·	?
CC(CC(c1ccccc1)c1ccccc1)NC(C)(C)C (stereo not given)	·	·	·	1%	·
COc1cc(NC(=O)Cn2c(=O)n(Cc3ccco3)c(=O)c3sc4ccccc4c32)cc(OC)c1	-7%	·	1%	1%	-9%
Cc1ccc(C(=O)NCC(=O)NC23CC4CC(CC(C4)C2)C3)cc1	6.3µM*	-48%	21%	-4%	-3%
COc1ccc(-c2nsc3c(N4CCCCC4)ncnc23)cc1	-81%	?	-2%	-7%	-72%
CCCCc1ccc(Nc2ncnc3nc[nH]c23)cc1	4.5µM*	-8%	-3%	7%	-8%
CN(C)C(=O)c1cc(C(=O)c2ccc(C(F)(F)F)cc2)c[nH]1	10µM*	6%	1%	11%	1%
Cc1ccsc1C(=O)OCC(=O)c1ccc[nH]1	5.6µM*	24%	0%	5%	-6%
COc1ccc(OC)c(-c2nnc3n2N=C(c2ccc(OC(F)F)c(OCC4CC4)c2)CS3)c1	-55%	·	·	?	·
Cc1ccc(-c2nn(-c3ccccc3)cc2CO)o1	3.5µM*	2%	-12%	-1%	4%
CC(=O)/C=C\c1cn(-c2ncc(C(F)(F)F)cc2Cl)c2ccccc12	-66%	-8%	-15%	-10%	?
CC(C)=CC(=O)Nc1ccc(Cl)cc1	3.2µM*	-13%	2%	-1%	-11%
CN(C)S(=O)(=O)c1ccc2c(c1)N(CC(=O)Nc1ccc(F)cc1)C(=O)CS2	8%	·	-1%	·	-26%
SMILES	BRCA1 expr act	a7 integrin act	GLP1R cytotox	GLP1R ag	GLP-1R inv ag
O=C(Nc1ccc(Cl)cc1)N1CCN(c2ccccc2)CC1	31%	2%	-8%	1%	?
COC(=O)C(CCSC)NC(=O)C1CCN(c2ncnc3c2nc2n3CCCCC2)CC1 (stereo not given)	·	·	0%	·	10%
COc1ccc2c(C)cc(=O)oc2c1	1%	·	3%	6%	10%
FC(F)(F)COc1nc(OCC(F)(F)F)nc(N2CCN(c3ccccc3)CC2)n1	-19%	3%	-20%	-1%	5µM*
CN(Cc1cccc2ccccc12)C(=O)c1cc(COc2c(F)cccc2F)on1	-16%	4%	-18%	10%	10µM*
Cc1ccc(CNC(=O)CN(c2ccc(Cl)cc2Cl)S(=O)(=O)c2ccccc2)cc1	·	·	-10%	·	10µM*
CC1Cc2cc(-c3csc(N)n3)ccc2O1 (stereo not given)	3.2µM*	-7%	-9%	?	13%
CC(C)CC1NC(=S)N(Cc2ccccc2)C1=O (stereo not given)	-100%	-56%	-22%	-2%	2.8µM*
Brc1ccc(/C=C/C=N/Nc2nc3ccccc3s2)cc1	8.9µM*	20%	2%	-12%	0%
COC(=O)C1(C(=O)OC)C[C@H](/C=C/c2ccccc2)N(Cc2ccccc2OC)[C@@H]1c1cccs1	·	·	32%	·	10µM*
CCOc1ccc(OCC)c(NC(=O)C(NS(=O)(=O)c2ccc(Br)s2)c2ccccc2)c1 (stereo not given)	·	·	2%	·	6%
CCOc1ccc(C2CC(=O)Nc3c2c(=O)[nH]c2ncnn32)cc1 (stereo not given)	19%	·	2%	-1%	15%
Cc1ccnc(NC(=S)NC(=O)/C=C/c2ccccc2)c1	86%	-37%	-19%	-3%	17%
Cc1nc(-c2ccc(F)cc2)sc1CCNC(=O)c1cccs1	·	·	0%	·	23%
Oc1ccc(Cc2ccccc2)c2cccnc12	-83%	-57%	5%	26%	6.3µM*
CCN(CC)c1cc(C)c2cc(NC(=O)/C=C/c3cc(OC)c(OC)c(OC)c3)ccc2n1	·	·	?	·	11µM*
CSc1ccccc1OCc1cc(C(=O)NCc2cccc(C)n2)no1	6.3µM*	-5%	9%	-3%	-15%
CCOc1ccc(NC(=O)c2oc(=O)c3ccccc3c2-c2ccc(C)cc2)cc1	·	·	-7%	·	-17%
CCN1CCN(c2cc(C)c3cc(NC(=S)NCc4cccs4)ccc3n2)CC1	-23%	-49%	?	17%	?
O=c1c2cc(-c3ccccc3)sc2ncn1-n1cccc1	2µM*	11%	0%	-5%	37%
COC(=O)c1[nH]c2cc(OC)ccc2c1NC(=O)CN1CCN(c2cccc(C)c2)C(C)C1 (stereo not given)	-84%	-11%	?	-8%	8.9µM*
O=C(Nc1ccc(NC(=O)c2ccco2)nc1)c1ccco1	-22%	10%	7%	-1%	-69%
Cc1ccc(C23CC4CC(CC(NC(=O)NCCN(C)C)(C4)C2)C3)cc1	0%	-64%	?	-5%	?
Cc1noc(C)c1C(=O)Nc1nc2ccc(S(C)(=O)=O)cc2s1	33%	-25%	2%	16%	9%
NC(=O)C(C(=O)/C=C/c1ccc(Cl)cc1)=C1SCCS1	-55%	-27%	-28%	-8%	4µM*

High-throughput results as filed in PubChem.
